Assay results taken from PubChem BioAssay AID1159580 (chemical genetic matrix, 2015).
Screen size: about 5,500 compounds; about 2,000 (36%) were called active. About 18% were inconclusive and are not listed. No stated cut-off is given here; in the data, active means normalized growth mostly below about 0.91 (no sharp cut-off); inconclusive means no clear call, values can overlap the other calls; inactive means mostly above about 0.92. Some of the results follow.

Test: chemical genetic growth profiling, strain panel (AID 1159580);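 further: tested at 20 µM; growth read once vehicle control cultures reached saturation at 30 °C; 1 = growth at the plate median or of vehicle wells; lower values mean less growth of the strain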
Conditions: growth OD
[1] = S. cerevisiae deletion strains, locus YDL101C, strain DUN1, active compounds read low
[2] = S. cerevisiae deletion strains, locus YHR030C, strain SLT2, active compounds read low

Measured: normalized growth

COc1ccc(OC)c(CNC(=O)Cc2cccs2)c1
inactive: S. cerevisiae deletion strains, locus YAL013W, strain DEP1, active compounds read low 1.01 | S. cerevisiae deletion strains, locus YBR229C, strain ROT2, active compounds read low 1.03 | S. cerevisiae deletion strains, locus YCL061C, strain MRC1, active compounds read low 1.03 | [1] 1.05 | S. cerevisiae deletion strains, locus YDL134C, strain PPH21, active compounds read low 0.997 | S. cerevisiae deletion strains, locus YDR150W, strain NUM1, active compounds read low 0.993 | S. cerevisiae deletion strains, locus YEL061C, strain CIN8, active compounds read low 0.995 | S. cerevisiae deletion strains, locus YGR078C, strain PAC10, active compounds read low 1.04 | [2] 1.04 | S. cerevisiae deletion strains, locus YHR087W, strain rtc3, active compounds read low 0.952 | S. cerevisiae deletion strains, locus YJR043C, strain POL32, active compounds read low 1.03 | S. cerevisiae deletion strains, locus YJR075W, strain HOC1, active compounds read low 0.998 | S. cerevisiae deletion strains, locus YLR039C, strain RIC1, active compounds read low 1.04 | S. cerevisiae deletion strains, locus YLR058C, strain SHM2 (second series), active compounds read low 0.988 | S. cerevisiae deletion strains, locus YLR085C, strain ARP6, active compounds read low 0.994 | S. cerevisiae deletion strains, locus YLR262C, strain YPT6, active compounds read low 1.01 | S. cerevisiae deletion strains, locus YML094W, strain GIM5, active compounds read low 0.962 | S. cerevisiae deletion strains, locus YMR219W, strain ESC1, active compounds read low 0.996 | S. cerevisiae deletion strains, locus YMR263W, strain SAP30, active compounds read low 1.01 | S. cerevisiae deletion strains, locus YNL153C, strain GIM3, active compounds read low 1.03 | S. cerevisiae deletion strains, locus YNL298W, strain CLA4 (second series), active compounds read low 1 | S. cerevisiae deletion strains, locus YNL322C, strain KRE1, active compounds read low 1 | S. cerevisiae deletion strains, locus YNR030W, strain Alg12, active compounds read low 1 | S. cerevisiae deletion strains, locus YPL055C, strain LGE1, active compounds read low 0.961 | S. cerevisiae deletion strains, locus YPL241C, strain CIN2, active compounds read low 0.983 | S. cerevisiae deletion strains, locus YPR135W, strain CTF4, active compounds read low 1.06 | S. cerevisiae strains, strain wild type, active compounds read low 1.01

COc1ccc(Br)c(C(=O)/C(C#N)=C/c2cccs2)c1
active: S. cerevisiae deletion strains, locus YAR019C, strain CDC15, active compounds read low 0.765 | [1] 0.676 | S. cerevisiae deletion strains, locus YDL132W, strain cdc53, active compounds read low 0.871 | S. cerevisiae deletion strains, locus YDL214C, strain PRR2, active compounds read low 0.221 | S. cerevisiae deletion strains, locus YDR054C, strain cdc34, active compounds read low 0.696 | S. cerevisiae deletion strains, locus YDR477W, strain SNF1, active compounds read low 0.197 | S. cerevisiae deletion strains, locus YER123W, strain YCK3, active compounds read low 0.122 | S. cerevisiae deletion strains, locus YER133W, strain GLC7, active compounds read low 0.187 | S. cerevisiae deletion strains, locus YFL009W, strain cdc4, active compounds read low 0.861 | S. cerevisiae deletion strains, locus YFL029C, strain CAK1, active compounds read low 0.724 | S. cerevisiae deletion strains, locus YFR019W, strain FAB1, active compounds read low 0.149 | S. cerevisiae deletion strains, locus YGR040W, strain KSS1, active compounds read low 0.229 | S. cerevisiae deletion strains, locus YGR052W, strain FMP48, active compounds read low 0.205 | S. cerevisiae deletion strains, locus YGR092W, strain DBF2, active compounds read low 0.178 | [2] 0.125 | S. cerevisiae deletion strains, locus YHR079C, strain IRE1, active compounds read low 0.132 | S. cerevisiae deletion strains, locus YHR082C, strain KSP1, active compounds read low 0.15 | S. cerevisiae deletion strains, locus YHR205W, strain SCH9, active compounds read low 0.0479 | S. cerevisiae deletion strains, locus YJL095W, strain BCK1, active compounds read low 0.146 | S. cerevisiae deletion strains, locus YJL157C, strain FAR1, active compounds read low 0.181 | S. cerevisiae deletion strains, locus YJR066W, strain TOR1 (second series), active compounds read low 0.252 | S. cerevisiae deletion strains, locus YJR066W, strain TOR1, active compounds read low 0.146 | S. cerevisiae deletion strains, locus YKL048C, strain ELM1, active compounds read low 0.234 | S. cerevisiae deletion strains, locus YKL067W, strain YNK1, active compounds read low 0.262 | S. cerevisiae deletion strains, locus YKL101W, strain HSL1, active compounds read low 0.307 | S. cerevisiae deletion strains, locus YKL193C, strain SDS22, active compounds read low 0.787 | S. cerevisiae deletion strains, locus YKL203C, strain TOR2, active compounds read low 0.2 | S. cerevisiae deletion strains, locus YLR113W, strain HOG1, active compounds read low 0.23 | S. cerevisiae deletion strains, locus YLR133W, strain CKI1, active compounds read low 0.224 | S. cerevisiae deletion strains, locus YLR403W, strain SFP1, active compounds read low 0.081 | S. cerevisiae deletion strains, locus YML070W, strain DAK1, active compounds read low 0.177 | S. cerevisiae deletion strains, locus YMR205C, strain PFK2 (second series), active compounds read low 0.287 | S. cerevisiae deletion strains, locus YMR277W, strain FCP1, active compounds read low 0.814 | S. cerevisiae deletion strains, locus YNL006W, strain LST8, active compounds read low 0.875 | S. cerevisiae deletion strains, locus YNL020C, strain ARK1, active compounds read low 0.22 | S. cerevisiae deletion strains, locus YNL161W, strain CBK1, active compounds read low 0.836 | S. cerevisiae deletion strains, locus YNL183C, strain NPR1, active compounds read low 0.151 | S. cerevisiae deletion strains, locus YNL222W, strain SSU72, active compounds read low 0.861 | S. cerevisiae deletion strains, locus YNL307C, strain MCK1 (second series), active compounds read low 0.169 | S. cerevisiae deletion strains, locus YOL078W, strain AVO1, active compounds read low 0.722 | S. cerevisiae deletion strains, locus YOL136C, strain PFK27, active compounds read low 0.139 | S. cerevisiae deletion strains, locus YOR061W, strain CKA2, active compounds read low 0.344 | S. cerevisiae deletion strains, locus YOR119C, strain RIO1, active compounds read low 0.249 | S. cerevisiae deletion strains, locus YOR231W, strain MKK1, active compounds read low 0.187 | S. cerevisiae deletion strains, locus YPL031C, strain PHO85, active compounds read low 0.179 | S. cerevisiae deletion strains, locus YPL153C, strain RAD53, active compounds read low 0.198 | S. cerevisiae deletion strains, locus YPL204W, strain HRR25, active compounds read low 0.189 | S. cerevisiae deletion strains, locus YPL256C, strain CLN2, active compounds read low 0.16 | S. cerevisiae deletion strains, locus YPR106W, strain ISR1, active compounds read low 0.886 | S. cerevisiae deletion strains, strain NNK1, active compounds read low 0.676 | S. cerevisiae deletion strains, strain TSCII, active compounds read low 0.736
inactive: S. cerevisiae deletion strains, locus YBL105C, strain PKC1, active compounds read low 0.94 | S. cerevisiae deletion strains, locus YBR135W, strain CKS1, active compounds read low 0.903 | S. cerevisiae deletion strains, locus YBR136W, strain MEC1, active compounds read low 0.922 | S. cerevisiae deletion strains, locus YBR160W, strain CDC28, active compounds read low 0.921 | S. cerevisiae deletion strains, locus YDL017W, strain CDC7, active compounds read low 0.921 | S. cerevisiae deletion strains, locus YDL028C, strain MPS1, active compounds read low 0.909 | S. cerevisiae deletion strains, locus YDL108W, strain KIN28, active compounds read low 0.904 | S. cerevisiae deletion strains, locus YDR052C, strain DBF4, active compounds read low 0.929 | S. cerevisiae deletion strains, locus YDR226W, strain ADK1, active compounds read low 0.908 | S. cerevisiae deletion strains, locus YFR003C, strain YPI1, active compounds read low 0.918 | S. cerevisiae deletion strains, locus YFR028C, strain CDC14, active compounds read low 0.913 | S. cerevisiae deletion strains, locus YIL147C, strain SLN1, active compounds read low 0.919 | S. cerevisiae deletion strains, locus YJL128C, strain PBS2, active compounds read low 0.874 | S. cerevisiae deletion strains, locus YJR016C, strain ILV3, active compounds read low 0.915 | S. cerevisiae deletion strains, locus YMR001C, strain CDC5, active compounds read low 0.921 | S. cerevisiae deletion strains, locus YNL207W, strain RIO2, active compounds read low 0.917 | S. cerevisiae deletion strains, locus YOR329C, strain SCD5, active compounds read low 0.929 | S. cerevisiae deletion strains, locus YPL209C, strain IPL1, active compounds read low 0.926 | S. cerevisiae deletion strains, locus YPR025C, strain CCL1, active compounds read low 0.914 | S. cerevisiae deletion strains, locus YPR111W, strain DBF20, active compounds read low 0.935
